# Experimental data from ChEMBL document CHEMBL1961873, “Compounds: GSK PKIS; Assays: Nanosyn kinase panel” (2012).
# Where “and” joins values, the source holds several entries; their conditions need not be identical. Equal entries are not always repeated.
# How the values were obtained:
# [1] = biological target: Fibroblast growth factor receptor 4 (Homo sapiens) (UniProt P22455); details: at 1 µM;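 note: reported figure is the averaged percent inhibition of FGFR4, from the GSK PKIS kinase screening panel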
# Fibroblast growth factor receptor 4 (Homo sapiens), sequence (P22455 22-802 limits assumed): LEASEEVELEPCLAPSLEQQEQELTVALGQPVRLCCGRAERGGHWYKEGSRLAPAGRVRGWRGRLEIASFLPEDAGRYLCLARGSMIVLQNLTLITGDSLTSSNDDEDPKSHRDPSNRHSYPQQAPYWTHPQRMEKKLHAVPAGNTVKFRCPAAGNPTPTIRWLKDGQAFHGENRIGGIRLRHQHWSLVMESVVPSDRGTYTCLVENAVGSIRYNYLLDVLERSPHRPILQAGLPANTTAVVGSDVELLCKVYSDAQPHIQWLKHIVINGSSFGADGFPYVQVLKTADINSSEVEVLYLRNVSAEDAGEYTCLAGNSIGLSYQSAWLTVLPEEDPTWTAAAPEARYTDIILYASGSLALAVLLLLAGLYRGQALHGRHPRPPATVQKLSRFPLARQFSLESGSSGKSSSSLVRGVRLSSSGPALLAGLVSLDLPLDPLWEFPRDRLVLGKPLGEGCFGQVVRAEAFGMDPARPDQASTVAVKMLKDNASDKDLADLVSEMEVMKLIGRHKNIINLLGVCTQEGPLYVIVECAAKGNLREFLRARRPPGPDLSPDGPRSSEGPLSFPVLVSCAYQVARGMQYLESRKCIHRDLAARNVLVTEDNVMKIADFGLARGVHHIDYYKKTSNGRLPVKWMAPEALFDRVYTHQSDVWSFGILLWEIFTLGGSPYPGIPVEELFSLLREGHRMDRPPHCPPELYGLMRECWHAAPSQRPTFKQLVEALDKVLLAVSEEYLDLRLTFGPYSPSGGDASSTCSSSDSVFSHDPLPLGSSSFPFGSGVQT
# [2] = biological target: Tyrosine-protein kinase Fgr (Homo sapiens) (UniProt P09769); details: at 0.1 µM
# Tyrosine-protein kinase Fgr (Homo sapiens), sequence (P09769 2-529 limits assumed): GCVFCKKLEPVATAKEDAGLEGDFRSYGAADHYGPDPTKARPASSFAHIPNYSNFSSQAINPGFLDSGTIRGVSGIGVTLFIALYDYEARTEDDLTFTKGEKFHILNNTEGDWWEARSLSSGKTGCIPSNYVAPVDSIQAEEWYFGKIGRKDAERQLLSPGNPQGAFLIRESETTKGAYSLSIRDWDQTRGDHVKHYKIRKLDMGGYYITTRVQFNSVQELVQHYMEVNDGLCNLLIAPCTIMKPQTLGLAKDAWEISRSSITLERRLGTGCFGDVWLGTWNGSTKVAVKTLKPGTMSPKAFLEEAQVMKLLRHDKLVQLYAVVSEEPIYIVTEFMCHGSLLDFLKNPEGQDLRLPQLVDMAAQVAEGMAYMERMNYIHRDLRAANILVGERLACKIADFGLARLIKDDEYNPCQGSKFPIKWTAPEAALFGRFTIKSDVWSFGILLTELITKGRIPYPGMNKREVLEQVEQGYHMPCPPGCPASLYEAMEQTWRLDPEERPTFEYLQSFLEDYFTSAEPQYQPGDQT
# [3] = biological target: Tyrosine-protein kinase Fgr (Homo sapiens) (UniProt P09769); details: at 1 µM
# [4] = biological target: Vascular endothelial growth factor receptor 1 (Homo sapiens) (UniProt P17948); details: at 0.1 µM
# Vascular endothelial growth factor receptor 1 (Homo sapiens), sequence (P17948 whole entry): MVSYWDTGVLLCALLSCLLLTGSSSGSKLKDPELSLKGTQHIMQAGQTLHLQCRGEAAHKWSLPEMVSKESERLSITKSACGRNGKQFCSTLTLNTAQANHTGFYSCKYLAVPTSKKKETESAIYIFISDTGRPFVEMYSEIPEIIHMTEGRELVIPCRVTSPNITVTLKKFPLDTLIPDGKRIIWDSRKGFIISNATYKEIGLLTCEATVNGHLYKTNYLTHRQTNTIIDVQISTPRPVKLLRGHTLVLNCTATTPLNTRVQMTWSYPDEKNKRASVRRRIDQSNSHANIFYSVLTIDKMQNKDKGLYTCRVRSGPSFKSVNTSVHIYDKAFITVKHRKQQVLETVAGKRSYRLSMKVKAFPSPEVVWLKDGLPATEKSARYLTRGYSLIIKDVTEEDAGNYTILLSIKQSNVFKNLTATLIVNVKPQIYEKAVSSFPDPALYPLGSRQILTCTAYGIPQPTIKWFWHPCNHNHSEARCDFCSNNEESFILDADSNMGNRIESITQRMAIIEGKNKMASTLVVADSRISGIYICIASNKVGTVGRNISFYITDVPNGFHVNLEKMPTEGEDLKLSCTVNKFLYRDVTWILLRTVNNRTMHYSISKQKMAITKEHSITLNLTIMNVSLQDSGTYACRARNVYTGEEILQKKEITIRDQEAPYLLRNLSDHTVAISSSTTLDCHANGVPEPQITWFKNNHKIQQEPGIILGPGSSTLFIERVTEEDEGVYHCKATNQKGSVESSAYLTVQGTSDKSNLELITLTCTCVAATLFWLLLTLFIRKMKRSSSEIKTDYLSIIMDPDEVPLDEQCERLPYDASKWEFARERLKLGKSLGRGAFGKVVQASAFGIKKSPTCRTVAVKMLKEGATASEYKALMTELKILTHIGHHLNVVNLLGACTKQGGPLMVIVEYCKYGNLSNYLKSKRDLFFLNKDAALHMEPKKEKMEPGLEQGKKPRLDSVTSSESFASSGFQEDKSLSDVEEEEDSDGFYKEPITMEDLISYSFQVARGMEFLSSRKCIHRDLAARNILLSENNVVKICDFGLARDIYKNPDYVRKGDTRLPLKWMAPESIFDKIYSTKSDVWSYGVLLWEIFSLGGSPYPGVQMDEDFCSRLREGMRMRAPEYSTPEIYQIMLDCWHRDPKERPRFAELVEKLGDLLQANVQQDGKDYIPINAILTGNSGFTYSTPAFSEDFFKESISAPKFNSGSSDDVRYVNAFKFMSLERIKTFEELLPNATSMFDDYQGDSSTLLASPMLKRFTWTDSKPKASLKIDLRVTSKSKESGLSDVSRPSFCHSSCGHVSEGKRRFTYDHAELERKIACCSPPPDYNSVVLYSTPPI
# [5] = biological target: Vascular endothelial growth factor receptor 1 (Homo sapiens) (UniProt P17948); details: at 1 µM
# [6] = biological target: Receptor-type tyrosine-protein kinase FLT3 (Homo sapiens) (UniProt P36888); details: at 0.1 µM
# [7] = biological target: Receptor-type tyrosine-protein kinase FLT3 (Homo sapiens) (UniProt P36888); details: at 1 µM
# [8] = tested on: T1, Receptor-type tyrosine-protein kinase FLT3 (Homo sapiens), P36888 [D835Y]; details: at 0.1 µM
# T1 sequence (whole entry): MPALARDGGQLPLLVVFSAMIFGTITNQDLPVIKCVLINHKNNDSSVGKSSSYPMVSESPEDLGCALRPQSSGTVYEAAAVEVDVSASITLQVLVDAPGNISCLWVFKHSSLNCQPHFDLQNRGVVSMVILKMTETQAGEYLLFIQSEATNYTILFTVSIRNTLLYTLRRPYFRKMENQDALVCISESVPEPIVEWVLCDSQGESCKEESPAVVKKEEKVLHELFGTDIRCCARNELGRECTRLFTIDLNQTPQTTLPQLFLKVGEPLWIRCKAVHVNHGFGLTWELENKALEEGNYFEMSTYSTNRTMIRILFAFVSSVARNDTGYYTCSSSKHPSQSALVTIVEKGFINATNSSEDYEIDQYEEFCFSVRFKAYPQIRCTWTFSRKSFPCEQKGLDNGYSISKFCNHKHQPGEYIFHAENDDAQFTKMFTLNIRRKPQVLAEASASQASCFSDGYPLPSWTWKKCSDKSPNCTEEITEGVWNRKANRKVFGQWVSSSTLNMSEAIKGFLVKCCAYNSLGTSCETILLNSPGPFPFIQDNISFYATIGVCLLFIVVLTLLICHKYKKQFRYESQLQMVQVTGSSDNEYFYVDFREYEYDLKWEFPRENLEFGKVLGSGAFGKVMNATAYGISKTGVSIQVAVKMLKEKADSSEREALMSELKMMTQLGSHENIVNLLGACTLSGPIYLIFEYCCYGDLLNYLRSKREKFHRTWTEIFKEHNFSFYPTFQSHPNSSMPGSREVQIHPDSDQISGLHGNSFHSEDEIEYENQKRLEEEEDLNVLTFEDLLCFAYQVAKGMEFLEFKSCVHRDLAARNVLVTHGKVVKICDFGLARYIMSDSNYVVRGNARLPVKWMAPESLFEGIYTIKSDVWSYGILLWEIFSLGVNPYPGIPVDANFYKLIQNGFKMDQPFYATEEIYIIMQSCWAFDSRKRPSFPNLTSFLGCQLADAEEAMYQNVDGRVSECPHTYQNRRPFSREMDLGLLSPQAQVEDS
# [9] = biological target: Non-receptor tyrosine-protein kinase TYK2 (Homo sapiens) (UniProt P29597); details: at 1 µM;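 note: values are mean percent inhibition of TYK2 kinase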
# Non-receptor tyrosine-protein kinase TYK2 (Homo sapiens), sequence (P29597 whole entry): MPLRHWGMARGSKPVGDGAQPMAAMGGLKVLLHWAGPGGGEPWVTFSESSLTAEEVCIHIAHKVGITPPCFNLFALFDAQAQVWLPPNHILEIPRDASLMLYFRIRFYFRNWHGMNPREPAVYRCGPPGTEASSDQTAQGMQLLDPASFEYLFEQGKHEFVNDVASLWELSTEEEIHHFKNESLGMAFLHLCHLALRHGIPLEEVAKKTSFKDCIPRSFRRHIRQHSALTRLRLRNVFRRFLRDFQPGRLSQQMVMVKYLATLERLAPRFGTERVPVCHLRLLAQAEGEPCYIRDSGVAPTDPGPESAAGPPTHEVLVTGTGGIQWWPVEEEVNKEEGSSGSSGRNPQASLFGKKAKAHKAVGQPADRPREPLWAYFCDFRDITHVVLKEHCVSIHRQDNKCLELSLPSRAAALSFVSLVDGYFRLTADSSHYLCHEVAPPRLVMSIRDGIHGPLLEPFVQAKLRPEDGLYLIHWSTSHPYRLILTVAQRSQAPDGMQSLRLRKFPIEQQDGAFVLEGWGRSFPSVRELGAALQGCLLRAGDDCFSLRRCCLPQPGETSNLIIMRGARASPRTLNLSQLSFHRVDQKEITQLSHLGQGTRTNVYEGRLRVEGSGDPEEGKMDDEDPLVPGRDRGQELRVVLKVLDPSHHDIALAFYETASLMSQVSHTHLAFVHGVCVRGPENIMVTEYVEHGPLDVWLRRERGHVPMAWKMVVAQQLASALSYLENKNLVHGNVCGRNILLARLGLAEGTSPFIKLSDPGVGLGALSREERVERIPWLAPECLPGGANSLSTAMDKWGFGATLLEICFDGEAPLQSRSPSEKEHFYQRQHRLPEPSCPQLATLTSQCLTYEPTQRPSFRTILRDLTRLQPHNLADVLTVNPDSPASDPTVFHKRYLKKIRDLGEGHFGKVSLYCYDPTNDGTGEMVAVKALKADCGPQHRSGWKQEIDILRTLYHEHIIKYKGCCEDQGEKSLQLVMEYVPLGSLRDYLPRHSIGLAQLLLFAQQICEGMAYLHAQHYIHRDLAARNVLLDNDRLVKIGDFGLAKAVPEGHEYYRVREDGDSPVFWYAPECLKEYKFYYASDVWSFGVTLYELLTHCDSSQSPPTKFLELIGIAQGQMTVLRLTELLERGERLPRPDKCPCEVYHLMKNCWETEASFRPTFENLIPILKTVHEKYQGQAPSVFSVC
# [10] = biological target: T2, Tyrosine-protein kinase receptor TYRO3 (Homo sapiens) (UniProt Q06418); details: at 0.1 µM;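 note: reported percentages are averaged inhibition values of TYRO3 kinase activity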
# T2 sequence (whole entry): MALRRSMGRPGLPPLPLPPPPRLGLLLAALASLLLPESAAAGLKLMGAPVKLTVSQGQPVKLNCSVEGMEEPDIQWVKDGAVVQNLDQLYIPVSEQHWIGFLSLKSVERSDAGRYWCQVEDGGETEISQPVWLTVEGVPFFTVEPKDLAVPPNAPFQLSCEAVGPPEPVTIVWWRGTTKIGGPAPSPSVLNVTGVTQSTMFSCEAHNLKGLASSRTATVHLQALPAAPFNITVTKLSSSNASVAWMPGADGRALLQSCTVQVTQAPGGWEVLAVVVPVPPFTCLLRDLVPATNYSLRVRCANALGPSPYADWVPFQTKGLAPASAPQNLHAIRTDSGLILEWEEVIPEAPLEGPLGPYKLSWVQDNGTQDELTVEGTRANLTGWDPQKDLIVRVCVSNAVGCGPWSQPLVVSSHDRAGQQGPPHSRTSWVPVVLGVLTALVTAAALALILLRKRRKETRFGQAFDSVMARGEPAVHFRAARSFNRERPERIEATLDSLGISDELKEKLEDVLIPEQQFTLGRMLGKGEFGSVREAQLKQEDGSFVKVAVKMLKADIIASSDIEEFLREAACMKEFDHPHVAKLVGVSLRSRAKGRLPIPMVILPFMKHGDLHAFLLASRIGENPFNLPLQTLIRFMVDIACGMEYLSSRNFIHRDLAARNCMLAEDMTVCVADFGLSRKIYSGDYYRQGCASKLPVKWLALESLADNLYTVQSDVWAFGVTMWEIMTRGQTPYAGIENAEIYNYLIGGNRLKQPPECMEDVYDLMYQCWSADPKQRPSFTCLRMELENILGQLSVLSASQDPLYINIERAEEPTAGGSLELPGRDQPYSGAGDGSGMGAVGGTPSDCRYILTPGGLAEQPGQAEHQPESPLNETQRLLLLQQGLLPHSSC
SMILES,inhibition [1],inhibition [2],inhibition [3],inhibition [4],inhibition [5],inhibition [6],inhibition [7],inhibition [8],inhibition [9],inhibition [10]
O=C(O[C@H]1CN[C@H](C#Cc2cc3ncnc(Nc4ccc(OCc5cccc(F)c5)c(Cl)c4)c3s2)C1)N1CCOCC1,-0.16%,4.25%,1.43%,1.9%,-0.14%,3.48%,2.29%,-1.46%,-3.98%,3.72%
CCn1c(-c2nonc2N)nc2cncc(C(=O)NCCNC)c21,1.09%,1.3%,4.66%,2.02%,3.5%,0.34%,4.29%,-3.83%,-3.99%,3.7%
Cc1cc(O)cc(C)c1/C=C/c1cncc(C(N)=O)c1,0.95%,5.81%,38.1%,1.23%,4.11%,1.9%,2.11%,-5.07%,-0.58%,2.41%
COc1ccccc1-c1cc(/C=C2\C(=O)Nc3ncc(Br)cc32)cc(Br)c1O,1.97%,2.7%,11.6%,3.32%,4.73%,4.36%,6.62%,-5.55%,-1.22%,7.47%
O=C1Nc2ccccc2/C1=C1\CCc2cc(O)ccc21,3.99%,2.44%,15.4%,12.7%,25.7%,40.7%,85.5%,27.1%,6.88%,4.69%
CS(=O)(=O)CCNCc1ccc(-c2ccc3ncnc(Nc4ccc(OCc5ccccc5)cc4)c3c2)o1,0.38%,5.33%,20.1%,2.38%,2.68%,2.34%,6.62%,-1.19%,-2.79%,3.45%
CCS(=O)(=O)c1ccc(OC)c(Nc2ncc(-c3cccc(F)c3)o2)c1,17.6%,40.2%,76.2%,14.2%,55.3%,23.3%,74.5%,17.6%,-2.12%,6.63%
CN(c1ccc(NC(=O)NCCN2CCOCC2)cc1)c1ccnc(Nc2ccc(CS(C)(=O)=O)cc2)n1,1.61%,3.44%,11.3%,13.6%,30.7%,56.4%,83.7%,8.58%,-0.59%,3.48%
CCCNc1cccc(-n2ncc3c(N/N=C/c4ccncc4)ncnc32)c1,3.38%,18.9%,52%,2.98%,19.7%,4.53%,17.6%,7.74%,4.3%,5.05%
CN1CCN(Cc2ccc(-c3cc4ncnc(Nc5ccc(OCc6cccc(F)c6)c(Cl)c5)c4s3)o2)CC1,0.2% and 1%,5.67% and 10.9%,30.3% and 30.1%,0.35% and 1.57%,3.76% and 1.58%,3.12% and 0.52%,1.99% and 2.76%,-3.92% and 0.13%,-7.87% and -0.75%,2.09% and 4.83%
COc1cc(Nc2ncc(-c3ccccc3)o2)cc(OC)c1,-0.29%,5.71%,30.2%,4.69%,18.8%,71.8%,90.5%,5.63%,-1.72%,2.81%
N#Cc1cccc(Nc2ncc(-c3ccccc3)o2)c1,3.3%,5.47%,13.5%,2.46%,9.52%,12%,61.8%,3.75%,-1.92%,1.76%
CC1=C(C(=O)Nc2ccc3[nH]ncc3c2)C(c2ccc(F)cc2)N=C(c2ccc(C(F)(F)F)nc2)N1 (stereo not given),4.41%,1.36%,7.33%,2.08%,3.96%,-0.83%,4.45%,-1.1%,-2.96%,2.47%
NS(=O)(=O)c1ccc(N/N=C2\C(=O)Nc3ccc(C(=O)NCc4ccncc4)cc32)cc1,2.18%,4.24%,12.5%,2.5%,10.3%,2.9%,11.4%,3.79%,0.98%,2.32%
OCCCNc1nccc(-c2c(-c3ccc(F)cc3)nn3cc(C(F)(F)F)ccc23)n1,0.98%,2.9%,8.24%,1.4%,3.41%,1.66%,3.11%,-1.23%,-1.77%,1.9%
CCN1CCC(C(=O)Nc2n[nH]c3nnc(-c4cccc(F)c4F)cc23)CC1,1.49%,1.72%,3.35%,0.76%,1.26%,1.71%,6.05%,-1.16%,-3.82%,-1.35%

SMILES,inhibition [1],inhibition [2],inhibition [3],inhibition [4],inhibition [5],inhibition [6],inhibition [7],inhibition [8],inhibition [9],inhibition [10]
N#Cc1ccc2c(-c3ccnc(NC4CC4)n3)c(-c3ccc(F)cc3)nn2c1,-0.59%,1.68%,1.53%,1.23%,3.07%,0.32%,-2.7%,-5.78%,-2.44%,-1.24%
Nc1nccc(-c2c(-c3ccc(F)cc3)ncn2C2CCNCC2)n1,-0.1% and 1.64%,-0.15% and 1.9%,4.65% and 8.7%,-0.52% and 1.63%,-0.59% and 2.14%,-1.21% and 1.71%,-2.93% and 1.86%,-8.75% and 1.68%,2.68% and 1.47%,-2.12% and 1.7%
COc1c(C(N)=O)cc(-c2ccc(Cl)cc2)cc1-c1ccc(S(N)(=O)=O)cc1,2.25%,0.21%,2.86%,-0.38%,2.07%,1.63%,3.25%,-1.44%,-6.53%,2.09%
COc1cc(N2CCN(C(C)C)CC2)ccc1Nc1nc(Nc2cccc(F)c2C(=O)O)c2cc[nH]c2n1,3.72%,4.76%,4%,1.38%,1.96%,0.4%,10.3%,0.23%,-2.8%,2.73%
CC1=C(C(=O)Nc2ccc3[nH]nc(C)c3c2)C(c2ccc(C(F)(F)F)cc2)CC(=O)N1 (stereo not given),2.06%,1.2%,3.75%,1.04%,5.46%,-0.53%,3.38%,0.37%,37.5%,2.07%
O=C(O[C@H]1CN[C@H](C#Cc2cc3ncnc(Nc4ccc5c(cnn5Cc5ccccc5)c4)c3s2)C1)N1CCOCC1,0.38%,2.54%,11.2%,-2.71%,0.04%,-2.76%,-3.41%,-5.14%,1.01%,-0.42%
COc1cc2c(cc1Nc1nc(Nc3cccc(F)c3C(N)=O)c3cc[nH]c3n1)N(C(=O)CN1CCN(C(C)C)CC1)CC2,1.15%,0.5%,0.3%,-1.2%,1.09%,1.14%,0.93%,-4.8%,-1.21%,-0.96%
Cc1nnc(-c2cccc(-c3ccc(C(=O)NCC4CC4)cc3)c2)o1,0.59%,5.74%,2.02%,3.18%,1.49%,1.38%,4.66%,-2.89%,-4.07%,4.15%
CN(C)CCNC(=O)Nc1ccc(N(C)c2ccnc(Nc3ccc(CS(C)(=O)=O)cc3)n2)cc1,2.84%,1.07%,9.57%,4.18%,8.87%,16%,58.6%,-5.17%,-3.31%,2.66%
CS(=O)(=O)CCNCc1ccc(-c2ccc3ncnc(Nc4ccc(OCc5cccc(C(F)(F)F)c5)cc4)c3c2)o1,1.52%,0.16%,3.55%,1.21%,2.94%,10.4%,28.9%,0.04%,-4.13%,0.61%
COC(=O)Nc1nc2cc(Oc3ccc(NC(=O)Nc4ccccc4)cc3)ccc2[nH]1,-0.59%,4.41%,3.18%,16.5%,22.1%,5.43%,14.2%,-4.53%,-1.49%,1.8%
CNC(=O)c1ncccc1Nc1nc(Nc2cc3c(cc2OC)CCCN3C(=O)CN(C)C)nc2[nH]ccc12,0.76%,1.73%,7.26%,0.02%,-0.67%,3.6%,4.13%,1.41%,-1.39%,4.43%
COc1cc(N2CCN(C(C)C)CC2)ccc1Nc1nc(Nc2cccc3ncccc23)c2cc[nH]c2n1,0.41%,-0.04%,3.16%,1.51%,0.56%,0.08%,1.34%,1.05%,2.42%,-2.4%
c1cnn2ncc(-c3ccnc(NCCCN4CCOCC4)n3)c2c1,2.53%,2.2%,0.54%,1.65%,0.94%,0.76%,1.48%,0.21%,-3.09%,3.23%
c1ccc(-c2n[nH]cc2-c2ccnc(-c3ccc(OCCn4ccnc4)cc3)c2)nc1,4.5%,0.78%,2.78%,5.66%,29.5%,-0.04%,2.15%,2.71%,-0.27%,1.13%
